Out of some 100,000 compounds screened, about 770 (0.77%) were called active. Cut-off read from the data, not from the text of the source: active = inhibition above about 50%; inactive = the rest. The entries come from a sample that favours actives as a whole.

This experiment concerns the target Gag-Pol polyprotein (Human immunodeficiency virus type 1 group M subtype B (isolate HXB2)) (UniProt P04585). As to the kind of experiment: RNase H inhibition, HIV 1 Gag Pol polyprotein, FRET biochemical assay, screening (AID 372). Conditions: HIV-1 RT RNase H, FRET RNA/DNA substrate fluorescence; at 10 µM; stronger effect = higher value.
The inhibition is the drop in the measured response relative to a control, in per cent. Regarding `COc1cc(/C=C2\SC(=Nc3ccc(C)c(Cl)c3)NC2=O)cc(OC)c1OC`, the inhibition is 21% (inactive).

For the compound `CCOC(=O)c1ccc(-c2ccc(/C=N/O)o2)cc1`, the inhibition is 0% (inactive).

As for `O=C1NN(c2ccc(I)cc2)C(=O)/C1=C\c1ccc(F)cc1`, the inhibition is 0% (inactive).

Regarding `O=C(Nc1ccc2oc(-c3ccccc3)nc2c1)c1ccc2ccccc2c1`, the inhibition was 19% (inactive).

Turning to `CCCCSc1nc(C)c(C(C)=O)cc1C#N`, the inhibition was 8% (inactive).

Regarding `O=C(Nc1ccccc1)c1ccc2c(c1)C(=O)N(c1cccc(N3C(=O)c4ccc(C(=O)Nc5ccccc5)cc4C3=O)n1)C2=O`, the inhibition was 8% (inactive).

As for `CC1=C(C#N)C(=O)NC(=O)/C1=C\c1ccc(-c2cc(C)c(C)cc2[N+](=O)[O-])o1`, the inhibition was 56% (active).

Regarding `O=C(/C=C/c1ccc(Cl)cc1)NC(=S)Nc1ccc(NC(=O)c2cccs2)cc1`, the inhibition is 24% (inactive).

`COc1ccc(Cl)cc1C(=O)Nc1cccc(-c2nc3ncccc3o2)c1C`: the inhibition was 3% (inactive).

As for `O=C(CNC(=O)c1ccccc1)OCC(=O)c1ccc(Cl)cc1`, the inhibition is 3% (inactive).

Turning to `COc1ccc2oc(=O)c(C(=O)Nc3ccccc3)cc2c1`, the inhibition is 6% (inactive).

Turning to `O=C(Nc1ccc(S(=O)(=O)Nc2ncccn2)cc1)c1cccnc1`, the inhibition is 8% (inactive).

For the compound `CCCCNCCCCOc1ccccc1C(C)(C)C`, the inhibition is 8% (inactive).

With `CCOC(=O)C(=CNc1ccc(F)c(F)c1F)C(=O)OCC`, the inhibition is 10% (inactive).

As to `COc1ccccc1/C=N/NC(=O)C(C)Sc1nc(C)cc(C)n1` (stereo not drawn), the inhibition was 14% (inactive).

`COc1cc(/C=N/N2C(=O)C3C4C=CC(C4)C3C2=O)cc(I)c1OC` (stereo not drawn): the inhibition was 0% (inactive).

Regarding `O=C1C(Cl)=CC(=NS(=O)(=O)c2ccccc2)C=C1Br`, the inhibition is 26% (inactive).

In the case of `O=C(Nc1ccc(Cl)cc1)Nc1cc(Cl)cc(Cl)c1`, the inhibition is 6% (inactive).

As for `O=C(Nc1ccc(S(=O)(=O)N2CCCCCC2)cc1)c1cccc([N+](=O)[O-])c1`, the inhibition is 9% (inactive).

Consider `Cc1ccc(-c2ccccc2)n1-c1cccc2cccnc12`, for which the inhibition was 7% (inactive).

Regarding `CC1(C)Cc2cc3c(=O)[nH]c(=S)[nH]c3nc2CO1`, the inhibition was 0% (inactive).

With `CCC(=O)Nc1cc(-c2nc3cc(Cl)ccc3o2)ccc1C`, the inhibition was 0% (inactive).

Regarding `Cc1ccc(N=C2NC(=O)/C(=C/c3ccccc3)S2)cc1`, the inhibition was 9% (inactive).

With `COc1cc(/C=c2\sc3nc4c(C)c(C)ccc4n3c2=O)cc(OC)c1O`, the inhibition is 58% (active).

Consider `CC(=O)C1(C)CC(C#N)(C#N)C(C#N)=C1N` (stereo not drawn), for which the inhibition was 0% (inactive).

For `COc1ccccc1CC(=O)Nc1ccc(F)cc1F`, the inhibition is 55% (active).

Take `Cc1cc(C)cc(OCCNC(=O)c2ccccc2C)c1`: the inhibition is 5% (inactive).

In the case of `CN1c2ccccc2-c2ccccc2C12C=Cc1cc(Br)ccc1O2` (stereo not drawn), the inhibition was 6% (inactive).

Regarding `CCN(CC)c1nc(-c2ccccc2)c2cc(Cl)ccc2n1`, the inhibition is 12% (inactive).

In the case of `COc1ccc(C(=O)NC(=S)Nc2ccc(-c3nc4ccccc4o3)cc2)cc1Br`, the inhibition was 20% (inactive).

For `FC(F)(F)Oc1ccc(N=Cc2ccc(Br)s2)cc1`, the inhibition is 8% (inactive).

For `COc1ccc2c(c1)c(=O)oc1cc(OCc3ccc(C(=O)O)cc3)ccc12`, the inhibition was 19% (inactive).

For the compound `O=c1c(O)c(-c2ccc3c(c2)OCO3)oc2ccccc12`, the inhibition is 0% (inactive).

For the compound `CN(c1ccc(C(=O)N2CCN(c3ccccc3)CC2)cc1)S(=O)(=O)c1ccccc1`, the inhibition was 6% (inactive).

In the case of `O=C(N/N=C/c1cccc(Cl)c1Cl)c1ccc(O)cc1`, the inhibition was 0% (inactive).

Regarding `CCOc1ccccc1OCCOCCOc1c(C)cc(C)cc1Cl`, the inhibition was 33% (inactive).

As for `Cc1cc(C)cc(NS(=O)(=O)c2ccc3ccccc3c2)c1`, the inhibition was 14% (inactive).

For the compound `O=C(Nc1nnc(-c2ccc3c(c2)OCO3)s1)c1sc2ccccc2c1Cl`, the inhibition is 5% (inactive).

Take `O=C(Nc1ccccc1I)c1ccc(C(=O)Nc2ccccc2I)cc1`: the inhibition was 0% (inactive).

For the compound `O=C(Nc1ccc2oc(-c3cccc(F)c3)nc2c1)c1cccc(F)c1`, the inhibition is 14% (inactive).

Turning to `c1ccc(CNc2nc(-c3ccccc3)[n+](-c3ccccc3)s2)cc1`, the inhibition is 52% (active).

For `CCOc1ccccc1N(CC(=O)N/N=C(\C)c1cccc(NC(=O)c2ccccc2)c1)S(=O)(=O)c1ccccc1`, the inhibition was 5% (inactive).

For the compound `O=S(=O)(CCc1nnc(-c2ccc(Br)cc2)o1)c1ccc(Cl)cc1`, the inhibition is 2% (inactive).

Take `O=C(/C=C/c1ccco1)/C=C/c1ccc(-c2ccc(Br)cc2)o1`: the inhibition is 33% (inactive).

Consider `CC(=O)c1cccc(NC(=O)c2ccc(OC3CSC3)cc2)c1`, for which the inhibition was 8% (inactive).

With `COc1cc(/C=N/N2C(=O)C3C4C=CC(C4)C3C2=O)cc(I)c1O` (stereo not drawn), the inhibition is 56% (active).

For the compound `O=C(Nc1cccnc1)c1cccc(Cl)c1Cl`, the inhibition was 5% (inactive).

With `COc1cccc(/C=C2\C(=O)NC(=O)N(c3ccc(Cl)c(Cl)c3)C2=O)c1`, the inhibition is 1% (inactive).

In the case of `O=C(Cc1ccc(Cl)cc1)Nc1cccc(-c2nc3cc(Cl)cc(Cl)c3o2)c1`, the inhibition was 2% (inactive).

`Cc1cc2nn(-c3ccc(Cl)cc3)nc2cc1NC(=O)c1ccc([N+](=O)[O-])cc1Cl`: the inhibition was 50% (active).

As to `COc1ccccc1CC(=O)Nc1cccc(Br)c1`, the inhibition was 67% (active).

Take `O=C(CSc1nc2ccc(N3C(=O)c4ccccc4C3=O)cc2s1)c1ccc(Cl)cc1`: the inhibition is 56% (active).

Consider `CCN1C(=O)/C(=C\c2cccc(O)c2)SC1=S`, for which the inhibition was 28% (inactive).

Regarding `CC1=C(C(=O)OCC2CCCCC2)C(c2ccccc2F)NC(=O)N1` (stereo not drawn), the inhibition is 17% (inactive).

For the compound `O=C(COc1cc(O)c2c(=O)cc(-c3ccccc3)oc2c1)c1ccccc1`, the inhibition is 3% (inactive).

With `C=CCn1c(CSc2nc3ccccc3s2)nnc1SC/C=C/c1ccccc1`, the inhibition is 59% (active).

For `Cc1ccc(C(=O)Nc2ccc3oc(-c4c(F)c(F)c(F)c(F)c4F)nc3c2)cc1`, the inhibition is 52% (active).

Regarding `COc1ccc(C2CC(c3ccc(Cl)cc3)=NN2c2nc(-c3cccc(N4C(=O)c5ccccc5C4=O)c3)cs2)cc1OC` (stereo not drawn), the inhibition was 53% (active).

Consider `COc1cc(NC(=S)NC(=O)c2cccc(Cl)c2)ccc1NC(=O)c1cc2ccccc2o1`, for which the inhibition was 11% (inactive).

Regarding `Cc1cc(C)c(S(=O)(=O)Nc2cc(Br)c(O)c3ccccc23)c(C)c1`, the inhibition was 18% (inactive).

In the case of `Cc1cccc(OCCOC(=O)Nc2cccc(Cl)c2)c1`, the inhibition was 44% (inactive).

For `COc1cccc(-c2nc(-c3cccc([N+](=O)[O-])c3)no2)c1`, the inhibition was 5% (inactive).

Take `Cc1cccc(NC(=O)c2cc(I)ccc2Cl)n1`: the inhibition was 0% (inactive).

Values taken from PubChem BioAssay AID372 (MTDP, 2006).
